# Assay results from PubChem BioAssay (NCATS).
# Results filed as inconclusive are left out. A call without a number means that no potency is given here. A number with no mark means an inactive call. Activity calls are given as the source filed them. The call rests on the fitted dose curve; in most records, active means well fitted curve in the direction sought with a large enough effect; inconclusive means small, poorly fitted or top-dose-only effect, or another doubt; inactive means no such curve, though single readings can be large; an effect the other way counts as inactive or inconclusive.
# Assays:
# [1] = target: Furin (Homo sapiens) (UniProt P09958); test: Furin counterscreen qHTS for Zika virus inhibitors (AID 1347149);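 further: purified recombinant full-length human furin enzyme at 5 nM; fluorescence gain from furin cutting a BOC-RVRR-AMC peptide substrate over 15 min; top concentration of the series differs between compounds; nearly all actives have a fitted effect of over 70% in size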
# Sequence of Furin (Homo sapiens) (P09958 whole entry, looked up): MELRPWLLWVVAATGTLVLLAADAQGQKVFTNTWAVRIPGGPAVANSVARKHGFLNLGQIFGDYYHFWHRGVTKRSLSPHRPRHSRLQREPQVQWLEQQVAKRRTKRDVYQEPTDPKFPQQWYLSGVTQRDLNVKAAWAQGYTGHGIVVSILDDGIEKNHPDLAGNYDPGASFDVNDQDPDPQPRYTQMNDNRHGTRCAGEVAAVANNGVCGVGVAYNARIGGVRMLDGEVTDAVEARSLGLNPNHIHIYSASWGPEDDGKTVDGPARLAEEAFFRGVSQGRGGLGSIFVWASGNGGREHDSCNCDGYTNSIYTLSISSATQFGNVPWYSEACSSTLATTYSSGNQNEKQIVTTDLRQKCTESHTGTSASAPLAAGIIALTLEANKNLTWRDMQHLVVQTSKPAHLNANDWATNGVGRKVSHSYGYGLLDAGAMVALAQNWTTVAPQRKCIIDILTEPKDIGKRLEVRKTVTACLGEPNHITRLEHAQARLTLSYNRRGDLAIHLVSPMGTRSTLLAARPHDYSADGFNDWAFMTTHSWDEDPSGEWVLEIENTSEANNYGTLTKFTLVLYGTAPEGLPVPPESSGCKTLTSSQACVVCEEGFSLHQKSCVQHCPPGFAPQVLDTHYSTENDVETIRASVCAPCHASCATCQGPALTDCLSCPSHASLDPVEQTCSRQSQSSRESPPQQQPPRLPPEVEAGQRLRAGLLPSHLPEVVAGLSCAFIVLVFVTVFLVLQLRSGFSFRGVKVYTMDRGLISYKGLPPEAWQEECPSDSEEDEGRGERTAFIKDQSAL
# How it was run: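 Fluorogenic cleavage of BOC-RVRR-AMC (2 microM final, Km ~15 µM) was monitored (ex 340, em 450 nm) at 37C after 15 min RT preincubation of 5 nM furin with compounds in HEPES pH 7.0 buffer with CaCl2 and Triton X-100. Percent inhibition was fitted to a 4-parameter Hill curve.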
# [2] = Confirmatory screen GU Rhodamine qHTS for Zika virus inhibitors qHTS (AID 1347157); further: nearly all actives have a fitted effect of over 70% in size
# How it was run: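 Unlinked NS2B/NS3, 25 nM; Rhod110 peptide, 1.5 microM; compounds, up to 114 microM. Reaction run 15 min at RT in 10 mM Tris-HCl pH 8.0, 0.01% Tween 20; kinetic fluorescence change fitted with a 4-parameter Hill model.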
# [3] = Tertiary RLuc qRT-PCR qHTS assay for Zika virus inhibitors (AID 1347169); further: top concentration of the series differs between compounds; nearly all actives have a fitted effect of over 55% in size
# How it was run: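 Vero cells (1,000 per well) plated overnight at 37 degrees C, treated with compound in DMSO, then infected with recombinant ZIKV-RLuc (Cambodian) at MOI 1-2 for 48-72 hrs. Live-cell Renilla luciferase substrate added; luminescence read after 1-1.5 hrs.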
# [4] = Confirmatory screen NINDS Rhodamine qHTS for Zika virus inhibitors (AID 1347161); further: potency means the concentration at half of the fitted maximal effect; nearly all actives have a fitted effect of over 60% in size
# How it was run: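 Rhodamine110-peptide cleavage (1.5 µM substrate) by 25 nM linked NS2B-NS3 enzyme at pH 8.0 (Tris, Tween 20), after 15 min RT preincubation with compounds; 15-min fluorescence change normalized to controls and Hill-fitted.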
# [5] = system: Zika virus NS2B-NS3 protease (linked); test: 384 well plate NINDS AMC confirmatory qHTS for Zika virus inhibitors (AID 1347163);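 further: fluorescence of AMC released from Ac-VKTGKR-AMC peptide cleaved by the protease; top concentration of the series differs between compounds; nearly all actives have a fitted effect of over 50% in size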
# How it was run: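 Linked protease 5/30/60 nM final; cpds up to 1 mM final, ~15 min preinc. Substrate Ac-VKTGKR-AMC 30 microM final. RT, dark, 25 min; FI ex 355/em 460; normalized to no-enzyme/no-inhibitor ctrls.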
Structure (SMILES),Potency [1],Potency [2],Potency [3],Potency [4],Potency [5]
O=C1OCC2=C1C(c1cccc(Cl)c1)CC(=O)N2c1ccc(C(F)(F)F)cc1 (configuration not stated),inactive,inactive,inactive,,
CC(C)c1ccc(NC(=O)c2ccc3oc(=O)c(S(=O)(=O)c4ccc(F)cc4)cc3c2)cc1,inactive,,,56.2 µM (active),inactive
COC(=O)c1ccccc1NC(=O)CSc1nc(-c2ccccc2)cc(C(F)(F)F)n1,inactive,inactive,inactive,,
CCOC(=O)c1cccc(NC(=O)CSc2ncc3c(n2)-c2ccc(Cl)cc2N(Cc2ccccc2)S3(=O)=O)c1,inactive,,,44.7 µM (active),inactive
